Compound activity: PubChem BioAssay, several laboratories
3CLpro inhibitor = SARS-CoV 3CLpro protease inhibition; P0C6X7; recombinant SARS-CoV 3CLpro, quenched FRET peptide cleavage; inhibition, % at 6 µM; 0.14% of 290,000 active; AID 1706; in the data active = inhibition above about 12%
Mtb BioA inh = BioA (M. tuberculosis) enzyme inhibition; inhibition, % at 9.99 µM; 0.096% of 360,000 active; purified M. tuberculosis BioA enzyme, plate reader; in the data active = inhibition above about 40%
GDH-TPI counter = GDH-TPI coupled enzyme inhibition counter-screen; GDH-TPI coupled enzyme counterscreen, NADH absorbance; inhibition, % at 4.8 µM; 1.2% of 360,000 active; AID 588335; in the data active = inhibition above about 30%
FadD28 binding = M. tuberculosis FadD28 bisubstrate binding inhibition | FadD28 bisubstrate probe binding, fluorescence polarization | inhibition, % at 12.5 µM | 0.22% of 360,000 active | AID 588549; in the data active = inhibition above about 8.5%, passing the limit was not always enough
Mtb FBA inh = inhibitors of M. tuberculosis fructose-bisphosphate aldolase; AID 588726; inhibition, % at 1 µM; P9WQA3; 2.3% of 360,000 active; purified M. tuberculosis FBA, fluorescence read-out; in the data active = inhibition above about 27%
Target sequence (P9WQA3 whole entry, looked up): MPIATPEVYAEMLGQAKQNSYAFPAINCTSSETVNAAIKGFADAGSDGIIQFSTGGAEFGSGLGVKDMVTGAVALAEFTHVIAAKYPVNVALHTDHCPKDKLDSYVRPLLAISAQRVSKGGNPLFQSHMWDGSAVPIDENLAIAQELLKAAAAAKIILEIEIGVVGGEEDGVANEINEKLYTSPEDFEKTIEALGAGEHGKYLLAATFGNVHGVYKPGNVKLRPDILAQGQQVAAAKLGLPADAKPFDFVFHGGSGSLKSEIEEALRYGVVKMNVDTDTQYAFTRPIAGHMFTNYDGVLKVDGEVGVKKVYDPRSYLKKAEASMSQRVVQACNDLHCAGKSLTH
Large screens that a line does not name were inactive. In the library only some 3.1% were active in any assay of this set; here they are far more common.

Clc1cccc(-c2ccc(/C=N/n3cnnc3)o2)c1	GDH-TPI counter 50
COc1ccc(-c2ccc(C(=S)N3CCN(C(C)=O)CC3)o2)cc1	GDH-TPI counter 32
CC(C)C(=O)Nc1ccc(-c2nc3cccnc3o2)cc1	GDH-TPI counter 35, Mtb FBA inh active
Cc1ccc(OCc2nc(C#N)c(NCc3ccco3)o2)cc1	none
CC(=O)COc1c(-c2ccco2)oc2ccccc2c1=O	GDH-TPI counter 32
Cc1ccsc1/C=N\NC(=O)c1ccc2c(c1)OCO2	GDH-TPI counter 40
COc1ccccc1CN1[C@@H]2CN(C(=O)C3CCCCC3)c3ccccc3[C@@H]2[C@@H]1CO	none (no result: 3CLpro inhibitor, GDH-TPI counter, FadD28 binding, Mtb FBA inh)
O=C(Oc1c(-c2ccccc2)oc2ccccc2c1=O)c1ccccc1	none
C/C(=C\c1cccs1)C(=O)c1c(C)cc(C)[nH]c1=O	GDH-TPI counter 53 (no result: Mtb BioA inh)
COc1ccc(NC(=O)Nc2ccc3c(c2)[C@H]2C[C@H](CC(=O)N(C)C)O[C@@H](CO)[C@H]2O3)cc1	none (no result: 3CLpro inhibitor, GDH-TPI counter, FadD28 binding, Mtb FBA inh)
CN(Cc1ccon1)C(=O)CC1C(=O)NCCN1Cc1cccc(Oc2ccccc2)c1 (configuration not stated)	none
CCOC(=O)c1c(-n2c(C)cc(C=C3C(=O)NC(=S)NC3=O)c2C)sc2c1CCCC2	GDH-TPI counter 32.3
COc1ccc(/C=C/c2cc(-c3ccc(C)cc3)o[n+]2C)cc1	GDH-TPI counter 55
C[C@@H]1CN([C@H](C)CO)C(=O)c2cc(-c3ccccc3)cnc2O[C@@H]1CN(C)C(=O)Cc1ccccn1	none (no result: 3CLpro inhibitor, GDH-TPI counter, FadD28 binding, Mtb FBA inh)
Cc1ccc(O)c(Nc2nc(-c3ccccc3)nc3ccccc23)c1	none
C[C@@H]1CN([C@H](C)CO)C(=O)Cc2cc(NS(=O)(=O)c3cccs3)ccc2O[C@H]1CN(C)Cc1ccc(C(=O)O)cc1	none (no result: 3CLpro inhibitor, GDH-TPI counter, FadD28 binding, Mtb FBA inh)
CO[C@@H]1CN(C)C(=O)c2cc(NC(=O)C3CC3)ccc2OC[C@H](C)N(Cc2cccnc2)C[C@H]1C	none (no result: 3CLpro inhibitor, GDH-TPI counter, FadD28 binding, Mtb FBA inh)
O=c1oc2ccccc2c2c1SC(C(F)(F)F)C2 (configuration not stated)	Mtb FBA inh active
O=C(O)c1ccccc1Nc1ccccc1	none (no result: 3CLpro inhibitor)
O=C(NCCN1C(=O)S/C(=C\c2ccccc2F)C1=O)C1=COCCO1	GDH-TPI counter 42 (no result: 3CLpro inhibitor, Mtb BioA inh)
Cc1nc2c(oc3ccccc32)c(=O)o1	none
COC(=O)c1ccc(NC(=S)NC2c3ccccc3CC2O)cc1 (configuration not stated)	FadD28 binding 22 (no result: Mtb BioA inh)
COc1ccc2c(c1OC)c(=O)n1c3ccc(OC(C)C(=O)NCCCN4CCOCC4)cc3c3ccnc2c31 (configuration not stated)	Mtb FBA inh 153
COc1ccc(/C=C/C(=O)NC(=S)NNC(=O)c2cccnc2)cc1OC	GDH-TPI counter 38 (no result: Mtb BioA inh)
Cc1noc(C)c1NC(=O)Nc1ccc2c(c1)C(=O)N([C@H](C)CO)C[C@@H](C)[C@H](CN(C)Cc1ccc(C(F)(F)F)cc1)OCCCC[C@@H](C)O2	none (no result: 3CLpro inhibitor, GDH-TPI counter, FadD28 binding, Mtb FBA inh)
C/C(=N\Nc1nc(C)cc(C)n1)c1ccc(C)o1	GDH-TPI counter 32
COc1ccc(NC(=O)N(C)C[C@@H]2Oc3c(NC(=O)Nc4c(C)noc4C)cccc3C(=O)N([C@H](C)CO)C[C@H]2C)cc1	none (no result: 3CLpro inhibitor, GDH-TPI counter, FadD28 binding, Mtb FBA inh)
Cc1nnc(Nc2ccc(S(N)(=O)=O)cc2)c2ccccc12	GDH-TPI counter 34
Cc1cc(NS(=O)(=O)c2ccc(NC(=O)c3ccc([N+](=O)[O-])s3)cc2)nc(C)n1	GDH-TPI counter 31 (no result: 3CLpro inhibitor)
O=C(Nc1ncc2c(n1)-c1ccccc1OC2)c1ccccc1Cl	Mtb FBA inh 113.4
CCOc1ccccc1Oc1coc2cc(OC)ccc2c1=O	none
COc1cc(/C=N/Nc2ccc(C(=O)O)cc2)cc(OC)c1OC	GDH-TPI counter 41 (no result: Mtb BioA inh)
N#CCSc1nc2cc(C(=O)N3CCC(C(N)=O)CC3)ccc2c2nc3ccccc3n12	GDH-TPI counter 31.5
CN(C)C(=O)C[C@@H]1CC[C@@H]2[C@H](COC[C@@H](O)CN2Cc2ccc(C(F)(F)F)cc2)O1	none (no result: 3CLpro inhibitor, GDH-TPI counter, FadD28 binding, Mtb FBA inh)
COc1ccc(-c2c(C)nc3c(-c4ccsc4)cnn3c2N)cc1	none
CSc1nc2nc(-c3ccccc3)cc(C(F)(F)F)n2n1	Mtb FBA inh 37
Cc1ccc(S(=O)(=O)Nc2cccc3c2O[C@@H](CN(C)C(=O)Nc2ccc4c(c2)OCO4)[C@H](C)CN([C@@H](C)CO)C3=O)cc1	FadD28 binding 11 (no result: 3CLpro inhibitor)
CN(Cc1ccco1)S(=O)(=O)c1nnc(NC(=O)c2ccc(F)cc2)s1	GDH-TPI counter 38
C[C@@H](NC(=O)C[C@H]1CC[C@H](NC(=O)Cc2ccccn2)[C@H](CO)O1)c1ccccc1	none (no result: 3CLpro inhibitor, GDH-TPI counter, FadD28 binding, Mtb FBA inh)
OC1(C#Cc2c(-c3ccsc3)oc3ccc(N4CCOCC4)cc23)CCCCC1	none (no result: 3CLpro inhibitor)
